The values below come from PubChem BioAssay (NCATS).

Structures are written as SMILES. Inconclusive results are not listed. Where a call stands in place of a potency, no number is given. Calls of active or inactive are those of the source. The call rests on the fitted dose curve; in most records, active means well fitted cell-killing curve with a large enough effect; inconclusive means small, poorly fitted or top-dose-only effect; inactive means flat fitted curve, though single readings scatter.

The test is described as follows: qHTS assay to identify small molecule inhibitors of chordoma cells - UCH-2 (AID 1259356). The settings on record: UCH-2 chordoma viability, CellTiter-Glo ATP luminescence, 48 h; series mostly up to 46.1 µM. In general terms: qHTS replaces the single test concentration by a dilution series.
As for `O=C(CCN1CCN(CCO)CC1)N1c2ccccc2Sc2ccc(C(F)(F)F)cc21`, the Potency entry was “inactive”. The result for `O=C(Nc1ccc(C(=O)O)c(O)c1)c1ccccc1` reads “inactive”; that for `CC1(C)[C@@H](O)CC[C@]2(C)[C@H]3C(=O)C=C4[C@@H]5C[C@@](C)(C(=O)O)CC[C@]5(C)CC[C@@]4(C)[C@]3(C)CC[C@@H]12`, “inactive”. The result for `COc1cc(/C=C/C(=O)CC(=O)/C=C/c2ccc(O)c(OC)c2)ccc1O` reads “inactive”. As for `CN1CCN(c2cc3c(nn2)Oc2ccccc2N3C)CC1`, the Potency result was “inactive”. In the case of `CC1(C)S[C@@H]2[C@H](NC(=O)[C@H](N)c3ccc(O)cc3)C(=O)N2[C@H]1C(=O)O`, the Potency result was “inactive”. In the case of `CC1(C)[C@@H](O[C@H]2O[C@H](C(=O)O)[C@@H](O)[C@H](O)[C@H]2O[C@@H]2O[C@H](C(=O)O)[C@@H](O)[C@H](O)[C@H]2O)CC[C@]2(C)[C@H]3C(=O)C=C4[C@@H]5C[C@@](C)(C(=O)O)CC[C@]5(C)CC[C@@]4(C)[C@]3(C)CC[C@@H]12`, the Potency result is “inactive”.

In the case of `CC[C@H]1OC(=O)[C@H](C)[C@@H](O[C@H]2C[C@@](C)(OC)[C@@H](O)[C@H](C)O2)[C@H](C)[C@@H](O[C@@H]2O[C@H](C)C[C@H](N(C)C)[C@H]2O)[C@](C)(O)C[C@@H](C)C(=O)[C@H](C)[C@@H](O)[C@]1(C)O`, the Potency entry is “inactive”. With `C[C@H](O)[C@H](O)[C@H]1CNc2nc(N)[nH]c(=O)c2N1` the entry was “inactive”; with `CC1(C)C[C@@H]1C(=O)N/C(=C\CCCCSC[C@H](N)C(=O)O)C(=O)O`, “inactive”. With `CCCC(=O)OC[C@@H](OC(=O)CCC)[C@@H](OC(=O)CCC)[C@H](Cn1c2nc(=O)[nH]c(=O)c-2nc2cc(C)c(C)cc21)OC(=O)CCC` the entry was “inactive”; with `COc1cc(NC(C)CCCN)c2ncccc2c1` (stereo not drawn), “inactive”. `CC[C@H]1OC(=O)[C@H](C)C(=O)[C@H](C)[C@@H](O[C@@H]2O[C@H](C)C[C@H](N(C)C)[C@H]2O)[C@](C)(OC)C[C@@H](C)C(=O)[C@H](C)[C@H]2N(CCCCn3cnc(-c4cccnc4)c3)C(=O)O[C@]12C`: the Potency result was “inactive”.

For `COc1cc(CNC(=O)CCCC/C=C/C(C)C)ccc1O`, the Potency entry is “inactive”. With `O=C(O)Cc1ccc(-c2ccccc2)cc1` the entry was “inactive”. Take `CN1CC(=O)N/C1=N/C(=O)Nc1cccc(Cl)c1`: the Potency entry was “inactive”. Turning to `CN(C)[C@@H]1C(=O)C(C(=O)NCN2CCCC2)=C(O)[C@@]2(O)C(=O)C3=C(O)c4c(O)cccc4[C@@](C)(O)C3C[C@@H]12` (stereo partly drawn), the Potency entry was “inactive”. For `C=CCN1C(=O)C(CC(C)C)NC1=S` (stereo not drawn), the Potency result was “inactive”. The result for `O=C(O)c1cc(O)c(O)c(O)c1` reads “inactive”; that for `c1ccc2sc(SN3CCOCC3)nc2c1`, “inactive”. The result for `O=C(O)[C@H](O)[C@@H](O)[C@H](O)[C@H](O)CO` reads “inactive”; that for `Cc1onc(-c2c(F)cccc2Cl)c1C(=O)N[C@@H]1C(=O)N2[C@@H]1SC(C)(C)[C@@H]2C(=O)O`, “inactive”; that for `COc1ccc(-c2cc(=S)ss2)cc1`, “inactive”. With `CCCCC1C(=O)N(c2ccccc2)N(c2ccc(O)cc2)C1=O` (stereo not drawn) the entry was “inactive”; with `CCCOC(=O)c1ccc(O)cc1`, “inactive”. As to `CCCCCCOc1ccccc1C(N)=O`, the Potency entry is “inactive”. Regarding `CCCCCCCCCCCCCCCC(=O)OC(C)C`, the Potency entry was “inactive”. For the compound `CO/N=C(\C(=O)N[C@@H]1C(=O)N2C(C(=O)O)=C(COC(C)=O)CS[C@H]12)c1csc(N)n1` (stereo in doubt), the Potency entry is “inactive”.
